This is an account of results in PubChem BioAssay AID2284350 (EPA ToxCast).

By AC50 is commonly meant the midpoint of the concentration-response curve, whichever way the signal moves.

Records with an inconclusive call do not appear. Active and inactive are the calls of the source. How the source made its calls: active means hit-call score of the fitted dose curve at least 0.9, where 1 is the maximum; inconclusive means response in the unintended direction; inactive means score below 0.9.

The assay relates to zebrafish Peroxisome Proliferator-activated Receptor alpha (PPARa), gene 563298. The experiment in a line: ATG_zfPPARa_EcoTox2: Attagene TRANS-FACTORIAL EcoTox-2 HepG2 Assay for zebrafish Peroxisome Proliferator-activated Receptor alpha (PPARa). How it is done: ATG_EcoTox2 is a cell-based, multiplexed assay created by modifying the existing Attagene TRANS-FACTORIAL system to include a panel of nuclear receptors from some or all the following species: human (Homo sapiens), african clawed frog (Xenopus laevis), rainbow trout (Oncorhynchus mykiss), japanese medaka (Oryzias latipes), and zebrafish (Danio rerio). The ECOTOX2-FACTORIAL format uses HepG2, a human liver cell line, with measurements taken at 24 hours after chemical dosing in a 24-well plate. ATG_zfPPARa_EcoTox2 is one of 29 assay components calculated in the ATG_EcoTox2 assay. It is designed to make measurements of mRNA induction, a form of inducible reporter, as detected with fluorescence intensity signals by Reverse transcription polymerase chain reaction (RT-PCR) and Capillary electrophoresis technology.The assay endpoint ATG_zfPPARa_EcoTox2 was analyzed in the positive analysis fitting direction relative to DMSO as the negative control and baseline of activity. Using a type of inducible reporter, measures of mRNA for gain-of-signal activity can be used to understand the reporter gene at the transcription factor-level as they relate to the gene PPARa. Furthermore, this assay endpoint can be referred to as a primary readout, because this assay has produced multiple assay endpoints where this one serves a reporter gene function. To generalize the intended target to other relatable targets, this assay endpoint is annotated to the nuclear receptor intended target family, where the subfamily is non-steroidal.
Human liver HepG2 cells are transiently transfected with multiple reporter transcription units (MRTUs) in 6-well plates using FuGene 6 reagent (Roche; 3 ml FuGene/1 mg DNA). The MRTU constructs are regulated by a cis-regulating element (promoter). Each RTU expresses a GAL4-UAS that regulates the transcription of a nearby target reporter gene sequence. A major difference between the CIS and TRANS system is that in CIS activities of endogenous TFs are measured, whereas the TRANS assay evaluates changes in activities of exogenous, chimeric NR-Gal4 proteins. […] At the end of 24 hour incubation, total RNA was isolated using TriZol reagent (Invitrogen). The isolated RNA is then reverse-transcribed using oligo(dT) primer and Mo-MLV reverse transcriptase (Invitrogen) with DNAse I (Ambion) treatment for 30 min. The one-tenth of the produced cDNA was amplified by PCR using Taq DNA polymerase (Invitrogen) and two reporter sequence-specific primers. The PCR products were fluorescently labeled by primer extension with 6-arboxyfluorescein (6-FAM) 5'-labeled reporter sequence-specific primer (2 min at 95 C, 20 s at 68 C and 10 min at 72 C) and these products were digested with 5U of HpaI (New England Biolabs) for 2h at 37 C. The fragments were purified using Qiaquick PCR columns (Qiagen), analyzed on an ABI 3130xL genetic analyzer (Applied Biosystems) with peak positions identified by using a set of X-rhodamine (ROX)-labeled MapMarker1000 molecular weight standards (BioVentures). The raw capillary electrophoresis data was processed using Attagraph software (Attagene).
Take `O=S(=O)(O)C(F)(F)C(F)(F)C(F)(F)C(F)(F)C(F)(F)C(F)(F)F`: the outcome was inactive.

Turning to `[Cl][Sn]([c]1ccccc1)([c]1ccccc1)[c]1ccccc1`, the call was inactive.

For the compound `O=C(O)C(F)(F)C(F)(F)C(F)(F)C(F)(F)C(F)(F)C(F)(F)C(F)(F)F`, the AC50 was 52.7 µM (active).

Regarding `CCCCOCN(C(=O)CCl)c1c(CC)cccc1CC`, the compound was called inactive.

`O=P(Oc1ccccc1)(Oc1ccccc1)Oc1ccccc1`: the outcome was inactive.
